Bioassay records as filed in PubChem.
Hits are enriched below; roughly 1.1% of the tested compounds scored in any of these assays.
UCHL1 inh: human UCHL1 deubiquitinase inhibition. purified UCHL1, Ub-rhodamine cleavage fluorescence. inhibition, % at 20 µM. 47,000 tested, 0.2% active. AID 1645859
USP7 inh: inhibitors of human USP7 deubiquitinase; Q93009; purified USP7, Ub-rhodamine cleavage fluorescence; inhibition, % at 20 µM; 47,000 tested, 0.3% active; AID 1645854
Target sequence (Q93009 whole entry, looked up): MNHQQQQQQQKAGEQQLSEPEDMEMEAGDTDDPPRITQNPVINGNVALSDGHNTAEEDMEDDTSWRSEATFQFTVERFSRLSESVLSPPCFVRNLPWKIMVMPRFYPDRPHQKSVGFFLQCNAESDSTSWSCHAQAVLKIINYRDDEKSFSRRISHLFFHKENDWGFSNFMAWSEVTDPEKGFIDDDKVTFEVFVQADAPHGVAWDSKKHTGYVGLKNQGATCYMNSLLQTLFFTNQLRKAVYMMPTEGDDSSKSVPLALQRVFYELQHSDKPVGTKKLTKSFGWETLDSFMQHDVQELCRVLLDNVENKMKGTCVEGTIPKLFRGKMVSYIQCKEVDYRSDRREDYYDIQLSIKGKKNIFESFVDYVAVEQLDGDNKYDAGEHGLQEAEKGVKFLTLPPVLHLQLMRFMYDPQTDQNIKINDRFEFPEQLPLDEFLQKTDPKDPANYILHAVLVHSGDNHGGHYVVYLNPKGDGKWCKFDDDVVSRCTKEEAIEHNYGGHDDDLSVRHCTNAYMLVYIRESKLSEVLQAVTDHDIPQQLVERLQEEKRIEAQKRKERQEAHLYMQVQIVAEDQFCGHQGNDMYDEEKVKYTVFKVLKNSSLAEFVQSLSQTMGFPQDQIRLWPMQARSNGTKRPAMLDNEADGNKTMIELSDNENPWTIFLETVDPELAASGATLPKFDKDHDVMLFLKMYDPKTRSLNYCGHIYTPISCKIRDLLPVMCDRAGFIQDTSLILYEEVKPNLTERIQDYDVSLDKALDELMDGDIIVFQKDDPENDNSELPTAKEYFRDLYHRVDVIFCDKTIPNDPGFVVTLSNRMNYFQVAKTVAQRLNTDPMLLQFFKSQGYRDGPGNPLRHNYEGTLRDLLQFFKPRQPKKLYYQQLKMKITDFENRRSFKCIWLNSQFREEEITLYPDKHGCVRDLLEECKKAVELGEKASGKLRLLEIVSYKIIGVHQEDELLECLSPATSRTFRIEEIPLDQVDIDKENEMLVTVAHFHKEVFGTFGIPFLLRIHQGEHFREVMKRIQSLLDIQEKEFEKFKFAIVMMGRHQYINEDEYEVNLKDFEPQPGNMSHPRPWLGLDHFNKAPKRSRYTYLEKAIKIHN
OTUD3 block: inhibitors of human OTUD3 deubiquitinase; inhibition, % at 25 µM; Q5T2D3; AID 1645858; 47,000 tested, 0.7% active; purified OTUD3, Ub-rhodamine fluorescence, 2 h
Numbers without * were called inactive; x = not tested or not shown. No stated cut-off is given here; in the data, active means inhibition above about 30%; inactive means the rest.

SMILES	UCHL1 inh	USP7 inh	OTUD3 block
O=C1CC(c2ccco2)Cc2[nH]c(=O)c(-c3nc(-c4ccc(Cl)cc4)cs3)cc21 (stereo not given)	13	41*	38*
Cc1nc(C2COCCN2C(=O)c2cc(C(C)(C)C)[nH]n2)cc(=O)[nH]1 (stereo not given)	37*	-1	-9
COc1ccc(-n2c(SCC(=O)Nc3cc(Cl)ccc3C(=O)O)nc3ccccc3c2=O)cc1Cl	10	35*	0
Cc1cccc(-c2c(NC(=O)c3ccc(Cl)cc3Cl)n(C)c3ccccc3c2=O)c1	2	5	10
CCCCCCCc1cc(OC(=O)c2c(CCCCCCC)cc(O)cc2O[C@@H]2O[C@H](CO)[C@H](O)[C@H](O)[C@H]2O)cc(O)c1C(=O)O	69*	100*	100*
O=c1c(OC2O[C@H](CO)[C@H](O)[C@H](O)[C@H]2O)c(-c2ccc(O)cc2)oc2cc(O)cc(O)c12 (stereo not given in full)	3	-28	34*
C[C@H](NC(=O)Cc1ccccc1F)c1nc2cc(-c3ccccc3F)ncn2n1	2	6	36*
Cc1cc(C)c(NC(=O)CSc2nnc(Cc3cccc4ccccc34)n2C)c(C)c1	-2	-17	2
Cc1ccc(C(=O)N2CCc3cc(-c4nc(NC(=O)CN5CCCC5)sc4C)ccc32)cc1	-1	-69	0
Cc1nc(-c2ccc(C(=O)Nc3ccc(F)cc3)cc2)cs1	10	34*	10
CCCCCC1OC(=O)c2c(C)cccc2Oc2ccc(O)c(C=O)c2/C=C/C1O (stereo not given)	41*	-98	45*
CC(=O)O[C@@H](C/C=C(\C)C(=O)O)[C@@H](C)[C@H]1C[C@H](OC(C)=O)[C@@]2(C)C3=CC[C@H]4C(C)(C)[C@H](O)CC[C@]4(C)C3=CC[C@]12C	3	14	17
NC1=NC2(CCC(c3ccccc3)CC2)n2c(nc3ccccc32)N1 (stereo not given)	2	1	-9
COc1ccc(C(=O)COC(=O)c2ccccc2NS(=O)(=O)c2ccc(O)c([N+](=O)[O-])c2)cc1	5	24	36*
Cc1ccc(NC(=O)CC2Nc3ccccc3NC2=O)cc1[N+](=O)[O-] (stereo not given)	0	12	22
Cc1occ2c1C(=O)c1c(O)ccc(O)c1C2	97*	99*	94*
COc1ccc(-c2c3c(=O)n(C)c(=O)n(C)c3cn2CCCN2CCOCC2)cc1	-1	-3	-16
Cc1cc(C)cc(N(CCC(=O)Nc2ccccc2)S(=O)(=O)c2ccc3ccccc3c2)c1	9	14	17
COc1ccc(-c2cc3nc([C@H](C)NC(=O)Cc4ccccc4C)nn3cn2)cc1	4	32*	47*
Cc1cc(C)c(C#N)c(N2CCN(S(=O)(=O)Cc3ccccc3)CC2)n1	3	x	7
Cc1cc(NC(=O)Cn2c(=O)n(CCCCC(=O)NCc3ccco3)c(=O)c3ccccc32)ccc1Br	1	5	18
O=C1c2c(O)cccc2C2(Oc3cccc4cccc(c34)O2)C2OC12 (stereo not given)	28	-6	47*
Cc1cccc(C(=O)Nc2c(C)nn(Cc3cccc4ccccc34)c2C)c1	3	6	14
COc1cc([N+](=O)[O-])ccc1NC(=O)COC(=O)Cc1c[nH]c2ccccc12	2	-13	-7
O=C(CCCc1ccccc1)Nc1ccnn1C1CCN(Cc2cccc3c2OCO3)CC1	4	-10	2
SMILES	UCHL1 inh	USP7 inh	OTUD3 block
COc1ccc(-c2cc(C(F)F)n3ncc(C(=O)NC(C)c4ccc(C(C)C)cc4)c3n2)cc1 (stereo not given)	4	10	11
Cc1ccc(Cn2nnc3c(=O)[nH]c(C4CCN(C(=O)CC(C)(C)C)CC4)nc32)cc1	2	-27	4
Cc1cc(C(=O)Nc2ccc3nc(N4CCN(c5ncccn5)CC4)cc(C)c3c2)ccc1[N+](=O)[O-]	5	3	-3
C=C1CCC2[C@](C)(CCC[C@]2(C)C(=O)OC)[C@H]1CCc1ccoc1CNC(C)C (stereo not given in full)	5	11	30*
CC1CCCN(S(=O)(=O)c2ccc(-n3cnc(C(=O)N4CCCCC4)c3)nc2)C1 (stereo not given)	-3	0	-3
CC(C)C[C@H](NC(=O)c1ccc2nc(-n3cccc3)sc2c1)C(=O)NCc1ccco1	-3	-2	-14
CCC1OC(O)(C(C)C(O)C(C)C2OC(=O)/C(C)=C/C(C)=CC(C)C(O)C(C)C/C(C)=C/C=C/C2OC)CC(OC(=O)/C=C/C(=O)NC2=C(O)CCC2=O)C1C (stereo not given)	5	26	32*
Cc1ccc2cc(-c3noc(CCC(=O)NC4CCCC4)n3)c(=O)[nH]c2c1	9	41*	13
Cc1cccc(-n2c(=O)[nH]c3c(C(N)=O)nc(-c4ccccn4)nc32)c1	-4	-2	7
CN1C(=O)C(C)(C)COc2ccc(NS(=O)(=O)c3cc(F)ccc3F)cc21	0	-2	-6
Cc1cc(O)c2c(c1)C(=O)c1cc(O)cc(O)c1C2=O	-5	-24	-84
Cc1ccc2[nH]c(=O)c(-c3noc(CCC(=O)NC4CCCC4)n3)cc2c1	2	5	-27
CC1(C)c2ccc3c(c2C(=O)C2OC21)C(O)OC3=O (stereo not given)	-5	-14	-6
O=C(CCCn1c(=O)[nH]c2cc(Cl)ccc2c1=O)NC1CCN(Cc2ccccc2)CC1	2	-5	8
Cc1ccc(-c2coc(-c3ccc(NC(=O)C4CC4)cc3)n2)c(C)c1	-1	9	-4
COc1ccc(C2CC(=O)c3cnc(N4CCc5ccccc5C4)nc3C2)cc1 (stereo not given)	8	6	11
Cc1nnc(-c2ccc3ccn(CC(=O)N4CCN(c5ccccn5)CC4)c3c2)o1	-1	0	0
COc1ccc(-c2noc(-c3ccc(N4CCCCC4)nn3)n2)cc1	1	8	0
O=C(Cn1c(=O)n(CC2CCC(C(=O)NCCc3ccccc3)CC2)c(=O)c2ccccc21)Nc1ccccc1F (stereo not given)	-5	-1	-15
Cc1ccc(NC(=O)Cn2c(=O)n(CC(=O)NCc3ccco3)c(=O)c3ccccc32)cc1C	-7	-2	41*
Cc1ccc([N+](=O)[O-])cc1S(=O)(=O)Nc1cc2sc(=O)oc2c2ccccc12	28	-27	33*
O=S(=O)(c1ccc(F)cc1)N1CCC[C@@H](Cn2nnc(-c3ccncc3)n2)C1	-5	0	-7
Cc1ccc(C)c(NC(=O)Cn2cc(C(=O)C3CC3)c3ccccc32)c1	3	35*	15
CSc1ncccc1C(=O)NC1(O)C(=O)c2ccccc2C1=O	34*	-90	23
Cn1c(-c2nnc(SCC(=O)NCCc3ccccc3)o2)cc2ccccc21	2	3	17
COc1cccc(C2c3[nH]c4ccccc4c3C[C@H]3C(=O)N(c4ccc(C(=O)NCCc5ccccc5F)cc4)C(=O)N23)c1 (stereo not given in full)	-70	-61	-87
O=C(Nc1ccc(-c2nn3cnnc3s2)cc1)c1ccc(Br)cc1	-1	3	-1
COc1ccc(C(=O)Nc2ccccc2C(=O)NC(Cc2ccc(O)cc2)C(=O)NNC(=O)c2ccccc2Cl)cc1 (stereo not given)	3	12	75*
Cc1cccc(NC(=O)Nc2ccc(C)n(CC(=O)Nc3ccc(C)c(C)c3)c2=O)c1	-1	10	-10
COc1ccc(C(=O)Nc2ccc(O)cc2C(=O)O)cc1OC	5	7	21
